From PubChem BioAssay
The source made the active and inactive calls.

Columns and labels:
[1] = system: Human papillomavirus type 1a protein E7 (residues 44-93); assay: HPV1a E7 fragment binders on microarrays, primary screen, biochemical, small-molecule microarray, residues 44-93, 635 nm fluorescence (AID 1108); conditions: small-molecule microarray binding, fluorescence 635 nm; higher = more signal;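 further: E7 fragment applied at 1 µg/mL in TBST for 1 h at 4 C; score combines spot fluorescence with its signal to noise ratio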
[2] = modulators of HCV replicon luciferase signal, primary screen, HCV replication inhibitor project, Huh7 cells, luciferase reporter (AID 1109); conditions: 48 h, higher = more signal;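 further: huh7 hepatoma cells harbouring a luciferase neomycin HCV replicon reporter; luciferase luminescence as measure of HCV replicon replication; test concentration not given here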
[3] = biological target: Left-right determination factor 2 (Homo sapiens) (UniProt O00292); assay: LEFTY2 binders on small-molecule microarrays, primary screen, biochemical, small-molecule microarray, 635 nm fluorescence scan (AID 1110); conditions: LEFTY2 binding, higher = more signal
Chain of Left-right determination factor 2 (Homo sapiens) (O00292 whole entry, looked up): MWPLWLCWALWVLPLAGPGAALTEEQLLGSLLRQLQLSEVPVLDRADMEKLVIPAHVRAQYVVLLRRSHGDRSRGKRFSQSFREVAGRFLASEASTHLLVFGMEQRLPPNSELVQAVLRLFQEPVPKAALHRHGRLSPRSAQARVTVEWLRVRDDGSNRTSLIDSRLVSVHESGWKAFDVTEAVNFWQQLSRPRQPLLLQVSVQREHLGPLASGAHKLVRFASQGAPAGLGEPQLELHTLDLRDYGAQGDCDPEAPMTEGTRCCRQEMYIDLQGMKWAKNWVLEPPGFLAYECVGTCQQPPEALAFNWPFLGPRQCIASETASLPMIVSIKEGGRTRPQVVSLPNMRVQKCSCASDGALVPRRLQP

[4] = biological target: Calmodulin-1 (Homo sapiens) (UniProt P0DP23); assay: CALM1 binders on microarrays, EGTA buffer, profiling panel, biochemical, small-molecule microarray, Cy5-labelled CALM1 (AID 1111); conditions: Cy5-CALM1 binding fluorescence, higher = more signal;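 further: labelled calmodulin applied in Tris saline Tween buffer holding calcium plus EGTA and DTT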
[5] = biological target: Calmodulin-1 (Homo sapiens) (UniProt P0DP23); assay: calcium-bound CALM1 binders on microarrays, profiling panel, artefact control for SMM control-protein annotation, biochemical, small-molecule microarray, Cy5-labelled CALM1, plus calcium (AID 1112); conditions: Cy5-CALM1 binding fluorescence, higher = more signal;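 further: score merges spot fluorescence with signal to noise from triplicate slides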
[6] = small-molecule microarray binders of probe aWnt5a, primary screen, biochemical, biotinylated probe, 635/667 nm fluorescence (AID 1113); conditions: higher = more signal;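 further: score merges 667 nm fluorescence intensity with signal-to-noise per printed feature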
[7] = small-molecule microarray binders of probe aShh, primary screen, biochemical, biotinylated probe, 635/667 nm fluorescence (AID 1114); conditions: higher = more signal;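 further: probe is biotin-labelled aShh protein from a stem cell growth factor screen; measures binding of labelled protein to compounds printed on the slide; score merges feature fluorescence at 667 nm with signal-to-noise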
[8] = small-molecule microarray binders of probe aNog, primary screen, biochemical, biotinylated probe, 635/667 nm fluorescence (AID 1115); conditions: higher = more signal;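 further: probe is biotinylated aNog protein used at 0.15 µg/mL for 1 h at 4 C; z-score combines 667 nm fluorescence of each spot with its signal to noise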
[9] = biological target: Torsin-1A-interacting protein 1 (Homo sapiens) (UniProt Q5JTV8); assay: LAP1 binders from COS7 cell lysate, primary screen, small-molecule microarray, 635/667 nm fluorescence (AID 1116); conditions: COS7-hLAP1 lysate binding, 635 nm fluorescence, higher = more signal
Chain of Torsin-1A-interacting protein 1 (Homo sapiens) (Q5JTV8 whole entry, looked up): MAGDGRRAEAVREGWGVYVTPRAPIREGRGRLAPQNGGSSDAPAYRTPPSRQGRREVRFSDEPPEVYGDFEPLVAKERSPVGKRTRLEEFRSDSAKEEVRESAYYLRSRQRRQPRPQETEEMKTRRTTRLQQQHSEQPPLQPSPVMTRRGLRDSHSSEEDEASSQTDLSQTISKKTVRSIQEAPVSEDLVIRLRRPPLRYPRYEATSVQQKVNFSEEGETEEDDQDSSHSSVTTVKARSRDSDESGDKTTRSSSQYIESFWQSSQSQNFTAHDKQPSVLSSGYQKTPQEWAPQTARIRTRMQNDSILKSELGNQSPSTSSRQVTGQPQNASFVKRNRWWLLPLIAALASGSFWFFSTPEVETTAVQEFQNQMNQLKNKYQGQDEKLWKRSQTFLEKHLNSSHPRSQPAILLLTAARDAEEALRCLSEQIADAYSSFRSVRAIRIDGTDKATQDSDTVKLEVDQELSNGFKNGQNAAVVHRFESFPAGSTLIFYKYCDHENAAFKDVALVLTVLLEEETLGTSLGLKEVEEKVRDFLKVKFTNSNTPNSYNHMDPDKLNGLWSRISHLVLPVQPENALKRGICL

[10] = biological target: Alpha-bungarotoxin (Bungarus multicinctus) (UniProt P60615); assay: alpha-bungarotoxin binders on microarray, profiling panel, artefact control for SMM control protein annotation, biochemical, small-molecule microarray, Alexa647 label, 635/667 nm fluorescence (AID 1117); conditions: alpha-BTX-A647 binding fluorescence, higher = more signal
Chain of Alpha-bungarotoxin (Bungarus multicinctus) (P60615 whole entry, looked up): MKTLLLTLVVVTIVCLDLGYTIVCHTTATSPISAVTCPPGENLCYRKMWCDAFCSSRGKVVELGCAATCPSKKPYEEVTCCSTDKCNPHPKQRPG

Albumin (Bos taurus) = Albumin (Bos taurus) (UniProt P02769); assay: bovine serum albumin binders on microarray, profiling panel, artefact control for SMM control protein annotation, biochemical, small-molecule microarray, Alexa647 label, 635/667 nm fluorescence (AID 1118); conditions: BSA-A647 binding, fluorescence 635 nm, higher = more signal;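 further: score merges 667 nm emission intensity and signal-to-noise per printed compound spot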
Chain of Albumin (Bos taurus) (P02769 whole entry, looked up): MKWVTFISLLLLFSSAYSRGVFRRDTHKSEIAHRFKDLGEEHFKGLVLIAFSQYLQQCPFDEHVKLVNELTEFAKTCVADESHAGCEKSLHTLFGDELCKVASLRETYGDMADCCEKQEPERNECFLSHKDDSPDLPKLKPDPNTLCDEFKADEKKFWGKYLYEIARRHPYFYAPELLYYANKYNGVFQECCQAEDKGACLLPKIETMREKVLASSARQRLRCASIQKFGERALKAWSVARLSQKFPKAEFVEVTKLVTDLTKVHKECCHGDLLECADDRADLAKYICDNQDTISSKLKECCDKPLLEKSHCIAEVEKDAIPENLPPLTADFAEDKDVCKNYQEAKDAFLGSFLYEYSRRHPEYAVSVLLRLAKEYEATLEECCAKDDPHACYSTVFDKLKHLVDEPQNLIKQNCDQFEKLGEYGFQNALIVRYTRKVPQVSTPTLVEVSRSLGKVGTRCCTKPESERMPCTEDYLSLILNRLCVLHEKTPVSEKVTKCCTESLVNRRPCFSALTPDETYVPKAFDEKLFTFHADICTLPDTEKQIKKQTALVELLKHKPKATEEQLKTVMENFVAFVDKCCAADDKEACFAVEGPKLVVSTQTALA

[11] = small-molecule microarray binders of probe aXIP, primary screen, biochemical, NeuroSMM set, 635/667 nm fluorescence (AID 1119); conditions: higher = more signal, called active from +8 up or from −8 down;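 further: probe is the protein aXip251-270 applied at 1 µg/mL to compound-printed slides; binding of probe to printed compounds measured as 667 nm fluorescence plus signal to noise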
[12] = small-molecule binders of probe aNOTCH3, primary screen, biochemical, small-molecule microarray, 635/667 nm fluorescence (AID 1120); conditions: higher = more signal;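 further: probe is a biotin-tagged antibody raised against NOTCH3 rather than NOTCH3 protein; score merges spot fluorescence near 667 nm with spot signal to noise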
[13] = small-molecule binders of probe aNOTCH2, primary screen, biochemical, small-molecule microarray, 635/667 nm fluorescence (AID 1121); conditions: higher = more signal;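 further: score merges feature fluorescence read at 667 nm with its signal to noise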
[14] = biological target: Carbonic anhydrase 2 (Homo sapiens) (UniProt P00918); assay: CAII small-molecule binders, profiling panel, biochemical, small-molecule microarray, Alexa647-labelled CAII (AID 1122); conditions: CAII-A647 binding fluorescence, higher = more signal
[15] = COS7 lysate on small-molecule microarray, probe aHis, 635 nm (AID 1123); conditions: COS7 cell lysate, fluorescence, higher = more signal;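 further: z-score combines 667nm fluorescence intensity with signal-to-noise per printed compound spot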
[16] = compound binding in COS7 lysate, probe aLAP1, primary screen, cell lysate, small-molecule microarray (AID 1124); conditions: probe aLAP1, fluorescence, higher = more signal;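 further: lysate comes from COS7 cells expressing LAP1 and is applied at 0.3 µg/mL; score merges spot fluorescence near 667 nm with signal-to-noise over triplicate slides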
Sam68 (KHDRBS1) = assay: Sam68 small-molecule binders, primary screen, biochemical, small-molecule microarray, 635 nm fluorescence (AID 1125); conditions: small-molecule microarray binding, higher = more signal;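 further: score merges 667 nm channel intensity with signal to noise over triplicate slides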
[17] = system: Chordin-like protein 2 (CHRDL2); assay: CHRDL2 small-molecule binders, primary screen, biochemical, small-molecule microarray, 635 nm fluorescence (AID 1126); conditions: small-molecule microarray binding, fluorescence 635 nm; higher = more signal;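 further: printed compound slides probed with Chrdl2 protein at 4 µg/mL for 1 h at 4 C; score merges 667 nm emission intensity with signal to noise over three replicate slides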
[18] = biological target: Concanavalin-A (Canavalia ensiformis) (UniProt P02866); assay: ConA small-molecule binders, primary screen, artefact control for SMM control protein annotation, biochemical, small-molecule microarray, Alexa647 label, 635 nm (AID 1127); conditions: ConA-A647 binding fluorescence, higher = more signal;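 further: z combines 667 nm emission intensity with signal-to-noise across three replicate slides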
Chain of Concanavalin-A (Canavalia ensiformis) (P02866 whole entry, looked up): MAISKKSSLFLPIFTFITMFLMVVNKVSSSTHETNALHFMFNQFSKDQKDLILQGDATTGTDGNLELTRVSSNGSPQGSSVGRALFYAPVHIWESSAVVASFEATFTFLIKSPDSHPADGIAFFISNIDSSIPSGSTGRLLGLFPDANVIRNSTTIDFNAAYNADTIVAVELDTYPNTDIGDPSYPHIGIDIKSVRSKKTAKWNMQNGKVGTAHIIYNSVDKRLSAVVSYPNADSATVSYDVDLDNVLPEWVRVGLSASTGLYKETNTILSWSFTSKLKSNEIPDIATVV

CC(C)(C)N1CC=CC23O[C@@H]4C=CCOC(=O)[C@@H]4[C@H]2C(=O)N(CCO)[C@@H]3C1=O (stereo not given in full)
composite z-score [1]: 0.0175
z-score [2]: -0.471
composite z-score [3]: -1.37
composite z-score [4]: -0.605
composite z-score [5]: 0.546
composite z-score [6]: -0.15
composite z-score [7]: 0.0136
composite z-score [8]: -0.364
composite z-score [9]: -0.843
composite z-score [10]: -0.7
composite z-score (Albumin (Bos taurus)): 0.439
composite Z-score [11]: 0.256 (inactive)
composite z-score [12]: -0.446
composite z-score [13]: -0.196
composite z-score [14]: 0.671
composite z-score [15]: 1.95
composite z-score [16]: -0.719
composite z-score (Sam68 (KHDRBS1)): -0.738
composite z-score [17]: -2.63
composite z-score [18]: -0.634

COCCCN1C(=O)[C@@]2(c3ccc([N+](=O)[O-])cc3)CC(=O)N(CC34CC5CC(CC(C5)C3)C4)[C@@H]2c2ccc(CO)cc21
composite z-score [1]: 0.372
z-score [2]: -0.445
composite z-score [3]: -0.407
composite z-score [4]: -0.226
composite z-score [5]: -0.406
composite z-score [6]: -0.096
composite z-score [7]: -0.291
composite z-score [8]: -0.461
composite z-score [9]: -0.507
composite z-score [10]: 0.241
composite z-score (Albumin (Bos taurus)): -0.0098
composite Z-score [11]: 0.208 (inactive)
composite z-score [12]: -0.101
composite z-score [13]: -0.0666
composite z-score [14]: 0.48
composite z-score [15]: 0.373
composite z-score [16]: 0.991
composite z-score (Sam68 (KHDRBS1)): 0.229
composite z-score [17]: -0.0444
composite z-score [18]: 0.728

C=C(CCCC)C(=O)CC[C@H](OC(=O)c1ccccc1-c1ccccc1C(=O)O)c1ccc(OCCO)cc1
composite z-score [1]: 1.34
z-score [2]: -2.05
composite z-score [3]: 0.849
composite z-score [4]: 0.945
composite z-score [5]: -0.898
composite z-score [6]: -0.119
composite z-score [7]: -0.154
composite z-score [8]: -0.495
composite z-score [9]: 0.479
composite z-score [10]: 1.02
composite z-score (Albumin (Bos taurus)): 0.763
composite Z-score [11]: -0.235 (inactive)
composite z-score [12]: 0.184
composite z-score [13]: -0.185
composite z-score [14]: 0.573
composite z-score [15]: 1.2
composite z-score [16]: -0.0334
composite z-score (Sam68 (KHDRBS1)): 0.958
composite z-score [17]: 0.0139
composite z-score [18]: 0.969
